Drawing on PubChem BioAssay (EPA / NIEHS), this text covers outcome and AC50 for 4 compounds.

Common to all, as to settings: mRNA level, 48 h; actives raise or lower the signal
Read-out in experiment [1]: Early growth response protein 1 (EGR1) transcription factor, EGR1 (gene 1958)
The experiment in a line: LTEA_HepaRG_EGR1: Life Technologies and Expression Analysis (LTEA) Assay for Early growth response protein 1 (EGR1) transcription factor using HepaRG (AID 2283490). The procedure, abridged:
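Differentiated human HepaRG cells in serum-free induction medium were exposed in duplicate for 48 h to eight concentrations (top 100 uM, half-log steps) in 0.5% DMSO. EGR1 mRNA was quantified by qRT-PCR, normalized to ACTB, GAPDH and POLR2A, and fitted bidirectionally versus DMSO.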

Read-out in experiment [2]: Ezrin (EZR), EZR (gene 7430)
Kind of experiment: LTEA_HepaRG_EZR: Life Technologies and Expression Analysis (LTEA) Assay for Ezrin (EZR) using HepaRG (AID 2283491). Put shortly:
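Differentiated human HepaRG cells, 48 h after plating, were exposed in serum-free induction medium for 48 hours to eight half-log concentrations up to 100 uM in 0.5% DMSO. EZR mRNA was measured by TaqMan qRT-PCR, normalized to ACTB, GAPDH and POLR2A, and fitted bidirectionally against DMSO.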

Read-out in another experiment: CYP3A5 (gene 1577)
Kind of experiment: LTEA_HepaRG_CYP3A5: Life Technologies and Expression Analysis (LTEA) Assay for CYP3A5 using HepaRG (AID 2283493). The procedure, abridged:
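Differentiated HepaRG cells in serum-free induction medium were dosed 48 h with test chemicals (8-point half-log series, top 100 uM, 0.5% DMSO, duplicate). CYP3A5 mRNA measured by qRT-PCR, normalized to ACTB, GAPDH, POLR2A; bidirectional fit versus DMSO.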

Read-out in experiment [3]: Fatty Acid-Binding Protein 1 (FABP1), FABP1 (gene 2168)
Kind of experiment: LTEA_HepaRG_FABP1: Life Technologies and Expression Analysis (LTEA) Assay for Fatty Acid-Binding Protein 1 (FABP1) using HepaRG (AID 2283494). Put shortly:
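Differentiated human HepaRG cells were exposed in duplicate for 48 h in serum-free induction medium to 8-point half-log concentration series topping at 100 uM in 0.5% DMSO. FABP1 mRNA measured by TaqMan qRT-PCR, normalized to ACTB/GAPDH/POLR2A; bidirectional fit versus DMSO.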

Read-out in experiment [4]: Cytochrome P450 4A22 (Homo sapiens) (UniProt Q5TCH4)
Kind of experiment: LTEA_HepaRG_CYP4A22: Life Technologies and Expression Analysis (LTEA) Assay for Cytochrome P450 4A22 (CYP4A22) using HepaRG (AID 2283495). The procedure, abridged:
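Differentiated HepaRG cells in serum-free induction medium exposed 48 h in duplicate to eight half-log concentrations up to 100 uM in 0.5% DMSO. CYP4A22 mRNA quantified by TaqMan qRT-PCR, normalized to ACTB, GAPDH and POLR2A; bidirectional fit versus DMSO.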

Read-out in experiment [5]: Glutathione S-Transferase (GSTA2), GSTA2 (gene 2939)
The experiment in a line: LTEA_HepaRG_GSTA2: Life Technologies and Expression Analysis (LTEA) Assay for Glutathione S-Transferase (GSTA2) using HepaRG (AID 2283497). The procedure, abridged:
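Human HepaRG cells, plated 48 h, then exposed in serum-free induction medium for 48 h to eight half-log concentrations up to 100 uM in 0.5% DMSO, duplicate. GSTA2 mRNA by qRT-PCR, normalized to ACTB/GAPDH/POLR2A; bidirectional fit versus DMSO.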

Read-out in experiment [6]: Glutamate-cysteine ligase catalytic (GCLC), GCLC (gene 2729)
Kind of experiment: LTEA_HepaRG_GCLC: Life Technologies and Expression Analysis (LTEA) Assay for Glutamate-cysteine ligase catalytic (GCLC) using HepaRG (AID 2283498). The procedure, abridged: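 Differentiated human HepaRG cells, plated 48 h then switched to serum-free induction medium, were exposed in duplicate for 48 h to 8 half-log concentrations topping at 100 uM in 0.5% DMSO. GCLC mRNA was quantified by qRT-PCR against ACTB, GAPDH and POLR2A.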

Read-out in experiment [7]: growth arrest and DNA damage 45 (GADD45G), GADD45G (gene 10912)
The experiment in a line: LTEA_HepaRG_GADD45G: Life Technologies and Expression Analysis (LTEA) Assay for growth arrest and DNA damage 45 (GADD45G) using HepaRG (AID 2283499). Put shortly: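 Differentiated human HepaRG cells, 48 h post-plating, exposed 48 h in serum-free induction medium to 8 half-log concentrations (top 100 uM, 0.5% DMSO) in duplicate. GADD45G mRNA measured by Fluidigm TaqMan qRT-PCR, normalized to ACTB, GAPDH, POLR2A; bidirectional fit versus DMSO.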

Read-out in experiment [8]: Glutamate-cysteine ligase regulatory (GCLM), GCLM (gene 2730)
Kind of experiment: LTEA_HepaRG_GCLM: Life Technologies and Expression Analysis (LTEA) Assay for Glutamate-cysteine ligase regulatory (GCLM) using HepaRG (AID 2283500). Put shortly: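 Differentiated human HepaRG cells exposed 48 h in serum-free induction medium to 8-point half-log concentrations (top 100 uM, 0.5% DMSO), in duplicate. GCLM mRNA quantified by qRT-PCR, normalized to ACTB, GAPDH, POLR2A; bidirectional fitting versus DMSO.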

Read-out in experiment [9]: Glutathione S-transferase M3 (GSTM3), GSTM3 (gene 2947)
The experiment in a line: LTEA_HepaRG_GSTM3: Life Technologies and Expression Analysis (LTEA) Assay for Glutathione S-transferase M3 (GSTM3) using HepaRG (AID 2283501). The procedure, abridged:
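Differentiated human HepaRG cells were exposed in duplicate for 48 h in serum-free induction medium, 8 points from 100 uM top in half-log steps, 0.5% DMSO. GSTM3 mRNA was measured by TaqMan qRT-PCR, normalized to ACTB, GAPDH and POLR2A; bidirectional fit versus DMSO.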

Read-out in experiment [10]: Heat shock 70 kDa protein 1 (HSPA1A), gene 3303
Kind of experiment: LTEA_HepaRG_HSPA1A: Life Technologies and Expression Analysis (LTEA) Assay for Heat shock 70 kDa protein 1 (HSPA1A) using HepaRG (AID 2283502). The procedure, abridged: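 Differentiated human HepaRG cells in serum-free induction medium were exposed in duplicate for 48 h to eight concentrations (top 100 uM, half-log steps, 0.5% DMSO). HSPA1A mRNA was quantified by qRT-PCR, normalized to ACTB, GAPDH and POLR2A, and fitted bidirectionally against DMSO.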

Read-out in experiment [11]: Hypoxia-inducible factor 1-alpha (Homo sapiens) (UniProt Q16665)
The experiment in a line: LTEA_HepaRG_HIF1A: Life Technologies and Expression Analysis (LTEA) Assay for Hypoxia-inducible factor 1 (HIF1A) Trancription factor using HepaRG (AID 2283503). The procedure, abridged:
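HepaRG, 48 h exposure, 8-pt half-log series from 100 uM, 0.5% DMSO vehicle, duplicates. Readout: HIF1A transcript by qRT-PCR (Fluidigm array), housekeeping-normalised. Bidirectional curve fit vs DMSO baseline.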

Read-out in experiment [12]: 3-Hydroxy-3-Methylglutaryl-CoA Synthase 2 (HMGCS2), HMGCS2 (gene 3158)
The experiment in a line: LTEA_HepaRG_HMGCS2: Life Technologies and Expression Analysis (LTEA) Assay for 3-Hydroxy-3-Methylglutaryl-CoA Synthase 2 (HMGCS2) using HepaRG (AID 2283504). Put shortly: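 Human HepaRG cells in serum-free induction medium were exposed in duplicate for 48 h to 8-point half-log series from 100 uM top in 0.5% DMSO. HMGCS2 mRNA measured by TaqMan qRT-PCR, normalised to ACTB, GAPDH, POLR2A; bidirectional fit versus DMSO.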

Read-out in another experiment: HGF (gene 3082)
Kind of experiment: LTEA_HepaRG_HGF: Life Technologies and Expression Analysis (LTEA) Assay for Hepatocyte Growth Facto (HGF) using HepaRG (AID 2283505). Put shortly: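 Differentiated HepaRG cells in serum-free induction medium exposed 48 h in duplicate, 8 half-log concentrations from 100 uM in 0.5% DMSO. HGF mRNA by qRT-PCR, normalised to ACTB, GAPDH, POLR2A; bidirectional fitting.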

Read-out in experiment [13]: Insulin Like Growth Factor 1 (IGF1), IGF1 (gene 3479)
The experiment in a line: LTEA_HepaRG_IGF1: Life Technologies and Expression Analysis (LTEA) Assay for Insulin Like Growth Factor 1 (IGF1) using HepaRG (AID 2283506). The procedure, abridged: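 Differentiated human HepaRG cells were dosed for 48 h in serum-free induction medium with 0.5% DMSO, eight half-log concentrations up to 100 uM, in duplicate. IGF1 mRNA was quantified by qRT-PCR normalized to ACTB, GAPDH, POLR2A; bidirectional fitting versus DMSO.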

Read-out in experiment [14]: Insulin-like growth factor-binding protein 1 (IGFBP1), IGFBP1 (gene 3484)
Kind of experiment: LTEA_HepaRG_IGFBP1: Life Technologies and Expression Analysis (LTEA) Assay for Insulin-like growth factor-binding protein 1 (IGFBP1) using HepaRG (AID 2283508). The procedure, abridged: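 HepaRG cells, plated 48 h then switched to serum-free induction medium, exposed in duplicate for 48 h to 8-point half-log series from 100 uM in 0.5% DMSO. mRNA measured by qRT-PCR, normalized to ACTB/GAPDH/POLR2A; bidirectional fit versus DMSO.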

Read-out in experiment [15]: Interleukin 6 (IL6), IL6 (gene 3569)
Kind of experiment: LTEA_HepaRG_IL6: Life Technologies and Expression Analysis (LTEA) Assay for Interleukin 6 (IL6) using HepaRG (AID 2283509). Put shortly: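 Differentiated human HepaRG cells, plated 48 h then switched to serum-free induction medium, were exposed in duplicate for 48 h to eight half-log concentrations up to 100 uM in 0.5% DMSO. IL6 mRNA measured by qRT-PCR, normalized to ACTB/GAPDH/POLR2A.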

Read-out in experiment [16]: Interleukin 6 Receptor (IL6R), IL6R (gene 3570)
The experiment in a line: LTEA_HepaRG_IL6R: Life Technologies and Expression Analysis (LTEA) Assay for Interleukin 6 Receptor (IL6R) using HepaRG (AID 2283510). The procedure, abridged: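 Differentiated human HepaRG cells, plated 48 h then switched to serum-free induction medium, were dosed in duplicate for 48 h at eight half-log concentrations up to 100 uM in 0.5% DMSO. IL6R mRNA quantified by qRT-PCR, normalized to ACTB/GAPDH/POLR2A; bidirectional fit versus DMSO.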

Read-out in experiment [17]: Potassium channel subfamily K member 1 (KCNK1), KCNK1 (gene 3775)
Kind of experiment: LTEA_HepaRG_KCNK1: Life Technologies and Expression Analysis (LTEA) Assay for Potassium channel subfamily K member 1 (KCNK1) using HepaRG (AID 2283511). The procedure, abridged:
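Differentiated human HepaRG cells in serum-free induction medium were exposed in duplicate for 48 h to 8 half-log concentrations up to 100 uM in 0.5% DMSO. KCNK1 mRNA was measured by TaqMan qRT-PCR, normalized to ACTB, GAPDH and POLR2A, and fitted bidirectionally versus DMSO.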

Read-out in experiment [18]: Keratin 19 (KRT19), KRT19 (gene 3880)
Kind of experiment: LTEA_HepaRG_KRT19: Life Technologies and Expression Analysis (LTEA) Assay for Keratin 19 (KRT19) using HepaRG (AID 2283512). The procedure, abridged:
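Differentiated HepaRG cells in serum-free induction medium, exposed 48 h in duplicate to 8 half-log concentrations up to 100 uM in 0.5% DMSO. KRT19 mRNA by qRT-PCR, normalized to ACTB, GAPDH, POLR2A; bidirectional fit vs DMSO.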

The source made the active and inactive calls. How the source made its calls: active means hit-call score of the fitted dose curve at least 0.9, where 1 is the maximum; inactive means score below 0.9.

Hypoxia-inducible factor 1-alpha (Homo sapiens), sequence (Q16665 whole entry, looked up): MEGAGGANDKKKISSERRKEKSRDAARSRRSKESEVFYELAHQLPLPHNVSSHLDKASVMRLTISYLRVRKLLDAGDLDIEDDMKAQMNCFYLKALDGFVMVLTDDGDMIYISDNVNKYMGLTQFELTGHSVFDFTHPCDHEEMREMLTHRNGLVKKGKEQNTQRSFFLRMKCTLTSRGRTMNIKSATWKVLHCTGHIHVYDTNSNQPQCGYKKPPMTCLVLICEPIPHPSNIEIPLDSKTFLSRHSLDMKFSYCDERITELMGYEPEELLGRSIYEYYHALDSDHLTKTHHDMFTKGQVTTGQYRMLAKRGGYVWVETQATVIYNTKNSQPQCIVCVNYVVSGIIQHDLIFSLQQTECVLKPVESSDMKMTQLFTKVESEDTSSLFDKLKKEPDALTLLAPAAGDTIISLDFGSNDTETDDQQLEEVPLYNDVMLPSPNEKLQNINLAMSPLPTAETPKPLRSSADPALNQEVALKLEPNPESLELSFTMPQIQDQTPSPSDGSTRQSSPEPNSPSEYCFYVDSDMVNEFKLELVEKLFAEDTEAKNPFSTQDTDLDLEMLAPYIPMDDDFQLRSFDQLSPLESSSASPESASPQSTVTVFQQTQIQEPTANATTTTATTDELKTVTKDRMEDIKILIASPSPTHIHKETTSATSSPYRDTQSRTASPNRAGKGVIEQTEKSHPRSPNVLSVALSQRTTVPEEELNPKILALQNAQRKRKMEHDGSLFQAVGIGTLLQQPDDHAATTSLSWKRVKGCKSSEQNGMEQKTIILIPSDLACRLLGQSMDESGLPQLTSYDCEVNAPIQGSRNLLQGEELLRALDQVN

As to `OCC(CO)(CBr)CBr`, the compound was called inactive (in [1]; in experiment [2]; in the experiment with CYP3A5 (gene 1577); in [3]; in experiment [4]; in experiment [5]). The outcome in [6], in experiment [7], in [8], in experiment [9], in experiment [10] and in [11] was inactive. The compound was classed as inactive (in experiment [12]; in the experiment with HGF (gene 3082); in experiment [13]; in experiment [14]; in [15]; in experiment [16]). The call in [17] and in experiment [18] was inactive.

One may read the AC50 as the concentration giving half of the maximal activity seen. Consider `CCCCc1oc2ccccc2c1C(=O)c1cc(I)c(OCCN(CC)CC)c(I)c1`, for which the concentration at half-maximal activity (AC50) in [1] was 61 µM (active); in experiment [2], 58.2 µM (active); in experiment [3] it was 69.9 µM (active); in experiment [5], 59 µM (active); in [6], 67.4 µM (active); in experiment [7], 55.1 µM (active). Besides, the concentration at half-maximal activity (AC50) in experiment [8] is 61.8 µM (active); in experiment [9], 37.8 µM (active); in experiment [10], 60 µM (active); in experiment [11], 64.5 µM (active); in experiment [12], 61.6 µM (active); in experiment [13] it was 46.2 µM (active). Besides, the AC50 was 54 µM (active) in experiment [14], 61.9 µM (active) in [15], 55.5 µM (active) in experiment [17] and 37.8 µM (active) in experiment [18]. For the same compound, the call (with HGF (gene 3082); in experiment [16]) was inactive.

Turning to `CS(=O)(=O)c1ccc([C@@H](CC2CCCC2)C(=O)Nc2cnccn2)cc1Cl`, the AC50 was 83.9 µM (active) in [1]; 63.4 µM (active) in [3]; 73.7 µM (active) in [5]; 50 µM (active) in experiment [8]; 74.3 µM (active) in experiment [12]; 32.8 µM (active) in [13]. Moreover, the concentration at half-maximal activity (AC50) in experiment [14] was 75.2 µM (active). Further, the result in experiment [2], in [6], in [7], in experiment [9], in [10] and in experiment [11] was inactive. Further, the call in [15], in experiment [16], in experiment [17] and in experiment [18] was inactive.

With `O=C1NS(=O)(=O)c2ccccc21`, the call (in experiment [1]; in experiment [2]; with CYP3A5 (gene 1577); in experiment [3]; in experiment [4]; in experiment [5]) was inactive. In addition, the result in experiment [6], in [7], in experiment [8], in experiment [9], in [10] and in experiment [11] was inactive. Besides, the call (in [12]; with HGF (gene 3082); in experiment [13]; in [14]; in experiment [15]; in experiment [16]) was inactive. The result in experiment [17] and in experiment [18] was inactive.
